Among the test systems are NCI-H23 lung; NCI-H226 lung; NCI-H322M lung; HOP-62 NSCLC; NCI-H460 lung; HOP-92 NSCLC; NCI-H522 lung; A549/ATCC NSCLC; 786-0 renal; COLO 205 colon.
Common to all, as to assay: NCI-60 one-dose screen, 48 h (100 = growth as untreated, 0 = no growth, -100 = all killed)
Conditions in all cases: 10 µM unless noted

Among the data in PubChem BioAssay (NCI) are growth values, retold here.

Compounds without any hit were thinned out: in the full panel of roughly 83,000, 20% have a hit.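 Results are percent growth after 48 hours of single-concentration exposure. 100 means growth as in untreated cells, lower positive values show inhibition; negative values down to -100 show cell death.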 Unmarked numbers belong to inactive results. Activity calls are given as the source filed them. Rule for the calls: active = growth percent below 10; inactive = the rest.

For `CCCCSc1nc(NCCc2c[nH]c3ccccc23)c(C#N)c(-c2ccccc2)n1`, the growth was 15.8% in the assay on NCI-H23 lung; 44.6% in the assay with NCI-H226 lung; 83.8% in the assay on NCI-H322M lung; 39.7% in the assay with HOP-62 NSCLC; 14.5% with NCI-H460 lung; -1.67% (active) in the assay on HOP-92 NSCLC. The growth with NCI-H522 lung was 47.4%; in the assay on A549/ATCC NSCLC, 39.1%; in the assay on 786-0 renal it was 10.6%; in the assay with COLO 205 colon, 24.8%.
Regarding `CC(=O)Nc1ccc(C(=O)NC(=S)Nc2ccc(S(N)(=O)=O)cc2)cc1`, the growth is 94.4% in the assay on NCI-H23 lung; 81.9% with NCI-H226 lung; 92.4% in the assay with NCI-H322M lung; 90.8% in the assay with HOP-62 NSCLC; 102% with NCI-H460 lung; 95.4% with HOP-92 NSCLC. Further, the growth was 73.7% in the assay on NCI-H522 lung, 99.2% in the assay with A549/ATCC NSCLC, 95.5% in the assay with 786-0 renal and 105% in the assay with COLO 205 colon.
Turning to `NS(=O)(=O)c1ccc(NNC(=O)CCC(=O)c2ccccc2)cc1`, the growth in the assay on NCI-H23 lung was 105%; in the assay with NCI-H226 lung, 100%; in the assay on NCI-H322M lung, 109%; in the assay with HOP-62 NSCLC, 100%; in the assay with NCI-H460 lung it was 107%; in the assay with HOP-92 NSCLC, 93.3%. Further, the growth is 89.1% with NCI-H522 lung, 103% in the assay on A549/ATCC NSCLC, 98.4% in the assay on 786-0 renal and 118% with COLO 205 colon.
Consider `COc1ccc(C(SCCNCc2cc(N(C)C)ccn2)(c2ccccc2)c2ccccc2)cc1`, for which the growth in the assay with NCI-H23 lung is -10.7% (active); with NCI-H226 lung, 15.1%; with NCI-H322M lung, 27.5%; with HOP-62 NSCLC, 10.9%; with NCI-H460 lung, -58.6% (active); with HOP-92 NSCLC, -16.5% (active). Moreover, the growth with NCI-H522 lung is -20.6% (active); with A549/ATCC NSCLC, 10.1%; in the assay with 786-0 renal it was -23.1% (active); in the assay on COLO 205 colon, -78% (active).
Consider `O=C(NNc1nc2cc(C(F)(F)F)ccc2n2cccc12)c1cnccn1`, for which the growth is -27.5% (active) in the assay with NCI-H23 lung; -53.5% (active) in the assay on NCI-H226 lung; -13.6% (active) with NCI-H322M lung; -73.4% (active) in the assay on HOP-62 NSCLC; -30.3% (active) with NCI-H460 lung; -74% (active) in the assay with HOP-92 NSCLC. Moreover, the growth in the assay on NCI-H522 lung is -60.2% (active); in the assay on A549/ATCC NSCLC, -60.5% (active); in the assay with 786-0 renal, -99.1% (active); in the assay with COLO 205 colon, -72.3% (active).
Turning to `COc1ccc(C(=O)/C=C/c2c(F)cccc2Cl)cc1S(N)(=O)=O`, the growth with NCI-H23 lung was -16% (active); in the assay on NCI-H226 lung, 22.2%; in the assay on NCI-H322M lung, 17.4%; with HOP-62 NSCLC it was 2.33% (active); in the assay with NCI-H460 lung, 3.49% (active); in the assay on HOP-92 NSCLC it was 9.66% (active). Moreover, the growth is -61.1% (active) in the assay with NCI-H522 lung, 8.28% (active) in the assay with A549/ATCC NSCLC, 0.405% (active) in the assay with 786-0 renal and -84.7% (active) in the assay on COLO 205 colon.
For the molecule `Cn1cc(NC(=O)c2cc(NC(=O)c3ccc(/C=C/c4ccccc4)cc3)cn2C)cc1C(=O)NCCCN1CCOCC1`, the growth in the assay on NCI-H23 lung was 66.7%; with NCI-H226 lung, 77.4%; in the assay on NCI-H322M lung, 69.9%; in the assay on HOP-62 NSCLC it was 90.9%; in the assay on NCI-H460 lung, -51.6% (active); in the assay on HOP-92 NSCLC it was -18% (active). The growth is 17.6% in the assay on NCI-H522 lung, 26.9% in the assay on A549/ATCC NSCLC, 27.9% in the assay on 786-0 renal and -78.6% (active) with COLO 205 colon.
Turning to `CSc1ccc(NC(=O)c2ccc3nnn(/C(C#N)=C/c4ccccn4)c3c2)cc1`, the growth in the assay on NCI-H23 lung is -95.9% (active); with NCI-H226 lung, -94.9% (active); with NCI-H322M lung, 3.57% (active); in the assay with HOP-62 NSCLC it was -58.1% (active); with NCI-H460 lung it was -47.2% (active); in the assay with HOP-92 NSCLC it was -77.6% (active). In addition, the growth was -95.4% (active) in the assay on NCI-H522 lung, -52.5% (active) in the assay with A549/ATCC NSCLC, -98.1% (active) in the assay on 786-0 renal and -88.4% (active) with COLO 205 colon.
As to `O=C1N/C(=N\c2nccs2)S/C1=C\C=C/c1ccccc1`, the growth in the assay with NCI-H23 lung was 55.8%; with NCI-H226 lung it was 81.5%; in the assay on NCI-H322M lung, 30.4%; with HOP-62 NSCLC, 43%; in the assay with NCI-H460 lung it was 26.4%; in the assay with HOP-92 NSCLC it was 64%. In addition, the growth was 19.8% in the assay on NCI-H522 lung, -81.1% (active) with A549/ATCC NSCLC, 31% in the assay on 786-0 renal and 33.2% with COLO 205 colon.
In the case of `CC(=O)NNc1ccc2nnc(-c3ccccc3)n2n1`, the growth in the assay on NCI-H23 lung is 96.6%; in the assay with NCI-H226 lung, 105%; with NCI-H322M lung it was 102%; in the assay on HOP-62 NSCLC, 116%; in the assay on NCI-H460 lung it was 106%; in the assay with HOP-92 NSCLC, 109%. Moreover, the growth was 109% in the assay on NCI-H522 lung, 102% in the assay on A549/ATCC NSCLC, 104% in the assay on 786-0 renal and 104% with COLO 205 colon.
Take `COc1ccc(C(=O)/C=C/c2ccccc2Cl)cc1S(N)(=O)=O`: the growth in the assay on NCI-H23 lung is 117%; with NCI-H226 lung, 106%; in the assay on NCI-H322M lung, 102%; in the assay on HOP-62 NSCLC, 124%; in the assay on NCI-H460 lung, 103%; in the assay with HOP-92 NSCLC it was 102%. For the same molecule, the growth in the assay on NCI-H522 lung is 102%; with A549/ATCC NSCLC, 112%; in the assay with 786-0 renal, 104%; in the assay with COLO 205 colon it was 106%.
Consider `COc1ccc(-c2nnc3ccc(N/N=C/c4ccc(C)cc4)nn23)cc1`, for which the growth with NCI-H23 lung is 50.7%; in the assay with NCI-H226 lung, 54.6%; with NCI-H322M lung, 85.3%; with HOP-62 NSCLC, 70.4%; in the assay with NCI-H460 lung, 51.2%; in the assay on HOP-92 NSCLC it was 18.9%. In addition, the growth was 91% with NCI-H522 lung, 33.4% in the assay with A549/ATCC NSCLC, 56.9% in the assay on 786-0 renal and 79.9% in the assay on COLO 205 colon.
Turning to `CCN1CCN(Cc2ccc(C(=O)Nc3cccc(C#Cc4cccc5[nH]nc(N)c45)c3)cc2C(F)(F)F)CC1`, the growth in the assay on NCI-H23 lung was -82.6% (active); with NCI-H226 lung, -35.2% (active); in the assay on NCI-H322M lung it was -95.2% (active); in the assay on HOP-62 NSCLC it was -66.1% (active); with NCI-H460 lung, -39.2% (active); with HOP-92 NSCLC it was -69.8% (active). Further, the growth in the assay with NCI-H522 lung is -59.9% (active); in the assay on A549/ATCC NSCLC, -84.8% (active); with 786-0 renal it was -98.5% (active); with COLO 205 colon, -86.6% (active).
